Measurements as given in PubChem BioAssay (NCATS).
Values joined by “and” are separate entries in the source; they are usually repeats but may differ in a detail not shown here. Identical values can stand only once. Inconclusive results are not listed. Active and inactive are the calls of the source. Unless noted, the call rests on the fitted dose curve; in most records, active means well fitted curve in either direction with a large enough effect (not every such curve was filed as active); inconclusive means small, poorly fitted or top-dose-only effect, or another doubt; inactive means flat fitted curve, though single readings scatter.

Experiments:
[1] = AP1 Signaling Pathway (AID 357);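 further: ME-180 reporter cells stimulated with EGF at its EC50 level; on the % scale 0 is the no-effect control and ±100 the full control effect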
In short: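 Modulation of EGF-driven AP-1 transcription was assessed with a beta-lactamase reporter in ME-180 cells. Compound and EC50 EGF were co-incubated 5 hours at 37 °C before 2.5-hour CCF4 loading at room temperature and dual-emission reading.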

[2] = NFAT Signaling Pathway (AID 444); details: Jurkat NFAT-bla M1, carbachol, beta-lactamase ratio, 5 h;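 further: carbachol stimulus at about its EC50 of 1 µM final; on the % scale 0 is the no-effect control and ±100 the full control effect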
In short: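 Jurkat cells carrying an NFAT-driven β-lactamase reporter and co-transfected muscarinic M1 receptor were treated with compound plus carbachol (1 uM final, an EC50 level) for 5 h at 37 °C. CCF4 loading followed for 1 h at RT; 460/530 nm ratio gave %activity.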

[3] = Stat Signaling Pathway (AID 446);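 further: ME-180 cervical cancer cells given 40 pM IL-6 alongside compound; SIE-controlled beta-lactamase reporter measured as 460/530 nm FRET emission ratio; on the % scale 0 is the no-effect control and ±100 the full control effect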
In short: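 Compound effects on IL-6-induced STAT reporter activity were measured in ME-180 cells. After overnight culture, cells were co-treated with 40 pM IL-6 for 5 hrs before beta-lactamase substrate loading at room temperature.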

[4] = target: Glucocorticoid receptor (Homo sapiens) (UniProt P04150); experiment: GR-EFC Redistribution (AID 451; calls by dose curve; further: potency means the concentration at half of the fitted maximal effect); details: CHO-K1 GR-EFC translocation, beta-gal luminescence, 2 h
In short: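 CHO-K1 cells stably expressing nuclear-localized β-gal enzyme acceptor and GR fused C-terminally to the enzyme donor fragment; ligand-driven nuclear translocation restores β-gal by complementation. Compounds titrated up to 46 uM final, 2 h at 37 °C; luminescence read.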

[5] = target: Mitogen-activated protein kinase 10 (Mus musculus) (UniProt Q61831); experiment: JNK3 AlphaScreen Assay (AID 530);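 further: kinase came from lysate of stimulated human HepG2 cells; signal reports phosphorylation of biotinylated GST-cJun 1-79 at Ser73 with 10 µM ATP; on the % scale 0 is the no-effect control and ±100 the full control effect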
In short: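 Phosphorylation of biotinylated GST-cJun(1-79) at Ser73 is measured by AlphaScreen proximity luminescence. Enzyme is JNK3 in HepG2 lysates activated with interleukin-1beta and tumor necrosis factor alpha; ATP is 10 uM final.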

[6] = target: 3',5'-cyclic-AMP phosphodiesterase 4B (Homo sapiens) (UniProt Q07343); experiment: qHTS Assay for Inhibitors of PDE-IV (AID 607; active means well fitted activation curve with a large enough effect in the main read-out, with a control signal flat, not every such curve was filed as active; further: % of control where 0% means no effect)
In short: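 ACTOne HEK293 cells carry a modified cAMP-gated CNG channel and express endogenous PDE4; plated 1000 cells/well, compounds up to 22.9 uM final. Membrane-potential dye fluorescence (ex 535/em 590) was read; parental cells received 10 uM forskolin + 100 uM RO 20-1724.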

[7] = qHTS Assay for Lipid Storage Modulators (AID 1519; calls by dose curve); details: Drosophila S3 cells, BODIPY lipid droplet/cell ratio, laser cytometry, cells loaded with oleic acid
In short: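 Cells seeded at 5,000 per well were treated with compounds over a concentration series and loaded with oleic acid (400 uM, as added). Lipid droplet fluorescence (488 nm excitation, 500-530 nm channel) was read by laser-scanning cytometry and normalized to 20 uM Triacsin C.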

[8] = target: Cytochrome P450 1A2 (Homo sapiens) (UniProt P05177); experiment: p450-cyp1a2 (AID 410; calls by dose curve; further: potency means the concentration at half of the fitted maximal effect;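 on activity change, negative = inhibition: -100% = full effect of reference inhibitor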)
In short: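 Luminescent demethylation readout: Luciferin-ME (100uM, equal to Km) turned over by 20nM CYP1A2 for 60 min at room temperature after NADPH regeneration addition, following 10 min compound preincubation. Normalization used 57 uM furafylline as full inhibition.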

[9] = target: Glucocorticoid receptor (Homo sapiens) (UniProt P04150); experiment: GR-GFP Redistribution (AID 450;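 active means compounds whose dose series gives a full or clear partial fitted curve of increased nuclear translocation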; further: potency means the concentration at half of the fitted maximal effect); details: U2OS GR-GFP nuclear translocation, laser cytometry, 2 h
[10] = target: Cytochrome P450 3A4 (Homo sapiens) (UniProt P08684); experiment: qHTS Assay for Activators of Cytochrome P450 3A4 (AID 885; active means well fitted curve in the direction sought with a large enough effect; an effect the other way counts as inactive or inconclusive; further: nearly all actives have a fitted effect of over 65% in size)
In short: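 CYP3A4 activity: Luciferin-PPXE O-dealkylation, 25uM substrate, 200mM KPO4, RT throughout. Read-out is luciferase luminescence; higher values reflect activation.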

[11] = target: Cytochrome P450 2D6 (Homo sapiens) (UniProt P10635); experiment: qHTS Assay for Inhibitors and Substrates of Cytochrome P450 2D6 (AID 891; active means well fitted curve in the direction sought with a large enough effect; an effect the other way counts as inactive or inconclusive; further: nearly all actives have a fitted effect of over 60% in size; further: potency means the concentration at half of the fitted maximal effect)
In short: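 Luminescent read-out of luciferin formed by 5 nM human CYP2D6 demethylating 30 uM Luciferin-ME EGE (Km level) over 60 min at room temperature after NADPH regeneration addition. Data normalized to full inhibition by 1.43 uM quinidine.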

[12] = target: Ubiquitin carboxyl-terminal hydrolase 1 (Homo sapiens) (UniProt O94782); experiment: Inhibitors of USP1/UAF1: Pilot qHTS (AID 504865; active means well fitted curve in the direction sought with a large enough effect; an effect the other way counts as inactive or inconclusive;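 further: rhodamine fluorescence freed from ubiquitin-rhodamine substrate followed over time; top concentration of the series differs between compounds; on the % scale 0 is the no-effect control and ±100 the full control effect; nearly all actives have a fitted effect of over 35% in size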)
In short: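 Enzyme-free wells gave the negative control, while test wells held 1nM USP1/UAF1 preincubated with compound for 15 min at room temperature. Ub-Rho at 150nM final started the reaction, and fluorescence at 480/540 nm was recorded kinetically.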

[13] = measured here: cell count channel max response
[14] = measured here: lipid channel max response

Ubiquitin carboxyl-terminal hydrolase 1 (Homo sapiens), sequence (O94782 whole entry, looked up): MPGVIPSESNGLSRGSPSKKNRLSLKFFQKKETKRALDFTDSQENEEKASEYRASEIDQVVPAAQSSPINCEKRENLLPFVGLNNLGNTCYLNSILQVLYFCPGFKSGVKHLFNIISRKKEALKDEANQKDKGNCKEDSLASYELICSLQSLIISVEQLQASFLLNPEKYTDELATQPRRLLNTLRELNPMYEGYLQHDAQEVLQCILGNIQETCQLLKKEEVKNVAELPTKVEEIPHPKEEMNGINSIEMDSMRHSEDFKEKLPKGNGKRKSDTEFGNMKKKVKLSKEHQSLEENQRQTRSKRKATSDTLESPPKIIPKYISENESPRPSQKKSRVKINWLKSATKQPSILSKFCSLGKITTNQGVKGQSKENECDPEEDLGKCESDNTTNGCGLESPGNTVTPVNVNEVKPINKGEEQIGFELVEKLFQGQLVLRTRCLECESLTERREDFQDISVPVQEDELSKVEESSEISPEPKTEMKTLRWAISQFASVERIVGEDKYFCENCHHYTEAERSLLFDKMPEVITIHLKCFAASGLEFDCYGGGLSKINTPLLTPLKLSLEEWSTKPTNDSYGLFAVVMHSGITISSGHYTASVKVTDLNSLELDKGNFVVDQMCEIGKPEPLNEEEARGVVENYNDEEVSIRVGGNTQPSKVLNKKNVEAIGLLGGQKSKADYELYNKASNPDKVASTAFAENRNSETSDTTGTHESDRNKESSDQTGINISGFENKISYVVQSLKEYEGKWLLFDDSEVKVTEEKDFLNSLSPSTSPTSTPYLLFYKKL
Glucocorticoid receptor (Homo sapiens), sequence (P04150 whole entry, looked up, the tested form may be a part): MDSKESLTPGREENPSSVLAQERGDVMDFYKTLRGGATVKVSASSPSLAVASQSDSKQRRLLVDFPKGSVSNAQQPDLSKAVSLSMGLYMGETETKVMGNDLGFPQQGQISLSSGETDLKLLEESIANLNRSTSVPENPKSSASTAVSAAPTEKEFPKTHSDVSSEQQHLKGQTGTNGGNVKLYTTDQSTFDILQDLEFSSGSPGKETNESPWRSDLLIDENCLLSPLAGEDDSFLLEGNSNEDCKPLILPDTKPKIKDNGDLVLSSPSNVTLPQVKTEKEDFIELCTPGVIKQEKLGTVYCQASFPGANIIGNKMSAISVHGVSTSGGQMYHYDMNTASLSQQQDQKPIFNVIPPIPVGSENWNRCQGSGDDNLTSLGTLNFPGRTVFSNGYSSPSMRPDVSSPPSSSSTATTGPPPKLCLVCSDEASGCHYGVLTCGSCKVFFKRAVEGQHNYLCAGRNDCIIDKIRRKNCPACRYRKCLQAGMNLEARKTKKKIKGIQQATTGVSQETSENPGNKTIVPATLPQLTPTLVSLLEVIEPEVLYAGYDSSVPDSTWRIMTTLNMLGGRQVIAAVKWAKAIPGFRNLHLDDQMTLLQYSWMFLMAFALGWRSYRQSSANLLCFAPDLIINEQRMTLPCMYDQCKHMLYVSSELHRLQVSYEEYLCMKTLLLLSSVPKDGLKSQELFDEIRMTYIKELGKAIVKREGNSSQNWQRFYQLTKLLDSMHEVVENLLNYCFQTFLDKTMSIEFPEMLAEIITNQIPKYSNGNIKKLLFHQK
Cytochrome P450 2D6 (Homo sapiens), sequence (P10635 whole entry, looked up): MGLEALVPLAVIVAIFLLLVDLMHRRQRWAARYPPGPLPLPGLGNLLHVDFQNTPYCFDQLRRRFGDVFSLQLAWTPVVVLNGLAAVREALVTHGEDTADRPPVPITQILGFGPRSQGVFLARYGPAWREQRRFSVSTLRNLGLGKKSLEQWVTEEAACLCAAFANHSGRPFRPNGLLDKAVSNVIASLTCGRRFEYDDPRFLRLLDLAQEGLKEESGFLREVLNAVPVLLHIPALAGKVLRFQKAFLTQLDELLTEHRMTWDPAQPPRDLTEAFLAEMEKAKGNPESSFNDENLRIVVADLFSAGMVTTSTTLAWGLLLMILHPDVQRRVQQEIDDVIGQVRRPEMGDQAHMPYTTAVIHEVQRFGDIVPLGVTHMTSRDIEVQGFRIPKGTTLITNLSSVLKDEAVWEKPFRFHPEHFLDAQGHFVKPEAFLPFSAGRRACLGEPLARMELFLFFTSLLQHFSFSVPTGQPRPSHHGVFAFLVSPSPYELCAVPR
Cytochrome P450 1A2 (Homo sapiens), sequence (P05177 whole entry, looked up): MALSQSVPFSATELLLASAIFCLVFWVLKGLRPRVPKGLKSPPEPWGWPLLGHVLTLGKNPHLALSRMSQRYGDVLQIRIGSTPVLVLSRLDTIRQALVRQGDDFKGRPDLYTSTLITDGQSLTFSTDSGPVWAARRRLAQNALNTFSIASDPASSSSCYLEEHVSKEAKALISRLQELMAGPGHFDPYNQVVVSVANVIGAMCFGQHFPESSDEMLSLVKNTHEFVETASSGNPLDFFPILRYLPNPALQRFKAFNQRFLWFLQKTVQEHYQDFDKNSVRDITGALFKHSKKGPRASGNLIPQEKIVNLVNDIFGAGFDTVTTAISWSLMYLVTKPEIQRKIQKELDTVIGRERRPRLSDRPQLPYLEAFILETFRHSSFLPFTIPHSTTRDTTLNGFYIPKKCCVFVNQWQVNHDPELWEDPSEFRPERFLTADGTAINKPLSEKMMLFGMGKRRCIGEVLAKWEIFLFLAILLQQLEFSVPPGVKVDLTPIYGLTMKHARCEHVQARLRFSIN
Cytochrome P450 3A4 (Homo sapiens), sequence (P08684 whole entry, looked up): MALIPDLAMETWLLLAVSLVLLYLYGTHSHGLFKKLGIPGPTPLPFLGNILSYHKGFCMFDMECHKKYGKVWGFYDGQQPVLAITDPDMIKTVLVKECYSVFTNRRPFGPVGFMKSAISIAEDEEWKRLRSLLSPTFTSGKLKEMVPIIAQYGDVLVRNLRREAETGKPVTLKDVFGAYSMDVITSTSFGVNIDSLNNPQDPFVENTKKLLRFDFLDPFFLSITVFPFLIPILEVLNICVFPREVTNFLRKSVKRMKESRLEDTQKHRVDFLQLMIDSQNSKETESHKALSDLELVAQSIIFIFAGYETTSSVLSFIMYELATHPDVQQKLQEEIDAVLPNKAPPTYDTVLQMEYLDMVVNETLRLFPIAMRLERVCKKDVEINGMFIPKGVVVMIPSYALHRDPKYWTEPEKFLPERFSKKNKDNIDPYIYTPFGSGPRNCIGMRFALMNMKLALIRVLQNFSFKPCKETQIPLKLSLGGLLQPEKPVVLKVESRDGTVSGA
3',5'-cyclic-AMP phosphodiesterase 4B (Homo sapiens), sequence (Q07343 whole entry, looked up): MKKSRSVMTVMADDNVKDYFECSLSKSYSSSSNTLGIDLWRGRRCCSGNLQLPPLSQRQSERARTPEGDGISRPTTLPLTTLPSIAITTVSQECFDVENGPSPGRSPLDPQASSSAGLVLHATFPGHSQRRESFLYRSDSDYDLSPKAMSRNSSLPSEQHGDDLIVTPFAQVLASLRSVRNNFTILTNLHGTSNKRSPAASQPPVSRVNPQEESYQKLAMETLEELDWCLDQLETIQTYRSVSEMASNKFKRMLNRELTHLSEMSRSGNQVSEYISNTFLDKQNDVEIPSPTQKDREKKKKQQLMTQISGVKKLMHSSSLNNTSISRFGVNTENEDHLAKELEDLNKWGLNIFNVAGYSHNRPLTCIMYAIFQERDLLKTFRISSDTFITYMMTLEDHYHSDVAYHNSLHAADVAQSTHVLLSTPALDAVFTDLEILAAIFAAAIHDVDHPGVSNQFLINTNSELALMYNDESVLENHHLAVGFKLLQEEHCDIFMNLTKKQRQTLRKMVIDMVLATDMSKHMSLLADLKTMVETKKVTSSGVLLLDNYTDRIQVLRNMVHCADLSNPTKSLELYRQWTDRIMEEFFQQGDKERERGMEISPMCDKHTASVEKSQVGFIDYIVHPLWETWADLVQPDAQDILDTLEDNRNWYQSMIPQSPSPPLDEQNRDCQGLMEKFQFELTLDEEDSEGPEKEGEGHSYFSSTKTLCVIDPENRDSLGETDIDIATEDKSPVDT

COc1ccc(NC(=O)N2CCC3(CC2)CCN(C(=O)Oc2ccccc2)CC3)cc1
-23.2%: max response [7, 13]
inactive: outcome [1] | activity change, negative = inhibition ([2]; at 7.69 µM (top of the series)) 5.41% | outcome [3] | Potency [4] > 46 µM | outcome [5] | Potency [6] | activity change, negative = inhibition ([7]; at 57.5 µM (top of the series)) -1.68%
-21.9%: max response [7, 14]

CN1Cc2c(ccc3c2OCO3)[C@@H]2[C@@H](O)Cc3cc4c(cc3[C@@H]21)OCO4
0.16%: max response [7, 13]
active: Potency [8] 2.51 µM and 794 nM | Potency [11] 199 nM and 79.4 nM
inactive: outcome [1] | outcome [3] | Potency [9] > 20.6 µM and > 46 µM | Potency [4] > 20.6 µM and > 46 µM | outcome [5] | Potency [6] | Potency [10] | activity change, negative = inhibition ([7]; at 25.7 µM (top of the series)) 0.247% | Potency [12]
-1.15%: max response [7, 14]

CO[C@H]1C=C2CCN(C)[C@@H]2[C@@H]2c3cc4c(cc3C(=O)O[C@H]21)OCO4
inactive: outcome [1] | activity change, negative = inhibition ([2]; at 17.2 µM (top of the series)) 8.91% | outcome [3] | Potency [9] > 20.6 µM | Potency [4] > 20.6 µM | outcome [5] | Potency [6] | activity change, negative = inhibition ([7]; at 25.7 µM (top of the series)) 0.781% | Potency [12]
-13.3%: max response [7, 13]
-11.4%: max response [7, 14]

CO[C@@H](C)[C@](O)(C(=O)OCC1=CCN2CC[C@@H](O)[C@H]12)C(C)C
-11.3%: max response [7, 13]
inactive: outcome [1] | Potency [8] | outcome [3] | Potency [9] > 20.6 µM | Potency [4] > 20.6 µM | outcome [5] | Potency [6] | activity change, negative = inhibition ([7]; at 25.7 µM (top of the series)) -0.0062% | Potency [12]
-10.6%: max response [7, 14]

CS(=N)(=O)CC[C@@H](N)C(=O)O (some centres undefined)
16.1%: max response [7, 13]
inactive: outcome [1] | Potency [8] | outcome [3] | Potency [9] > 46 µM and > 20.6 µM | Potency [4] > 46 µM and > 20.6 µM | outcome [5] | Potency [6] | Potency [11] | activity change, negative = inhibition ([7]; at 25.7 µM (top of the series)) 0.596% | Potency [12]
16%: max response [7, 14]

C[C@]12CC[C@H](O)C[C@@H]1CC[C@H]1[C@H]2CC[C@]2(C)C(=O)CC[C@@H]12
-12.1% and -8.44% and -22.6%: max response [7, 14]
inactive: outcome [1] | activity change, negative = inhibition ([2]; at 17.2 µM (top of the series)) 4.61% and 4.01% and -7.96% | activity change, negative = inhibition ([2]; at 38 µM (top of the series)) 8.64% | outcome [3] | Potency [9] > 46 µM and > 20.6 µM | Potency [4] > 46 µM and > 20.6 µM | outcome [5] | Potency [6] | Potency [10] | activity change, negative = inhibition ([7]; at 25.7 µM (top of the series)) -2.44% and -2.6% and -5.42% | Potency [12]
-9.77% and -5.73% and -17.9%: max response [7, 13]

C=C1[C@@H]2CC[C@H]3[C@@]4(C)C[C@@H](O[C@@H]5O[C@H](CO)[C@H](OS(=O)(=O)O)[C@@H](OS(=O)(=O)O)[C@@H]5OC(=O)CC(C)C)C[C@@H](C(=O)O)[C@H]4CC[C@@]3(C2)[C@H]1O
-23.7%: max response [7, 13]
inactive: outcome [1] | activity change, negative = inhibition ([2]; at 17.2 µM (top of the series)) 13.2% | outcome [3] | Potency [9] > 20.6 µM | Potency [4] > 20.6 µM | outcome [5] | Potency [6] | activity change, negative = inhibition ([7]; at 25.7 µM (top of the series)) -6.46% | Potency [12]
-28.9%: max response [7, 14]

CNC(=O)N(C)c1nnc(C(C)(C)C)s1
16.4%: max response [7, 13]
inactive: outcome [1] | activity change, negative = inhibition ([2]; at 17.2 µM (top of the series)) -5.4% | outcome [3] | Potency [10] | activity change, negative = inhibition ([7]; at 57.5 µM (top of the series)) 6.39%
25.2%: max response [7, 14]

CN1[C@H]2CC(=O)C[C@@H]1[C@@H](O)C2
-23.7%: max response [7, 14]
-20.9%: max response [7, 13]
inactive: outcome [1] | activity change, negative = inhibition ([2]; at 17.2 µM (top of the series)) -9.47% | outcome [3] | Potency [9] > 20.6 µM | Potency [4] > 20.6 µM | outcome [5] | Potency [6] | activity change, negative = inhibition ([7]; at 25.7 µM (top of the series)) -5.66% | Potency [12]

CC[C@H](C)C(=O)O[C@@H]1[C@H](O)[C@@H]2[C@H](CN3C[C@@H](C)CC[C@@H]3[C@@]2(C)O)[C@@H]2C[C@@]34O[C@@]5(O)[C@@H](OC(=O)[C@](C)(O)CC)CC[C@@]3(C)[C@H]5[C@H](OC(C)=O)[C@@H](OC(C)=O)[C@H]4[C@]12O
-3.1%: max response [7, 14]
inactive: outcome [1] | activity change, negative = inhibition ([2]; at 17.2 µM (top of the series)) -8.39% | outcome [3] | Potency [9] > 20.6 µM | Potency [4] > 20.6 µM | outcome [5] | Potency [6] | activity change, negative = inhibition ([7]; at 25.7 µM (top of the series)) -1.19%
-2.6%: max response [7, 13]

c1ccc2c(c1)[nH]c1cnccc12
-9.28%: max response [7, 13]
inactive: outcome [1] | activity change, negative = inhibition ([2]; at 17.2 µM (top of the series)) 25.7% | outcome [3] | activity change, negative = inhibition ([7]; at 57.5 µM (top of the series)) 0.155%
-6.47%: max response [7, 14]

C[C@H]1[C@@H](O)[C@@H](C)/C=C\C=CCC\C=C/C=C\C=C/C=C[C@@H](O[C@H]2O[C@@H](C)[C@@H](O)[C@@H](N)[C@@H]2O)C[C@@H]2O[C@@](O)(C[C@@H](O)[C@H]2C(=O)O)C[C@@H](O)[C@@H](O)CC[C@@H](O)C[C@@H](O)C[C@@H](O)CC(=O)O[C@H]1C
inactive: outcome [1] | activity change, negative = inhibition ([2]; at 17.2 µM (top of the series)) 1.26% | outcome [3] | outcome [5] | Potency [6] | activity change, negative = inhibition ([7]; at 25.7 µM (top of the series)) -0.591%
5.63%: max response [7, 13]
6.3%: max response [7, 14]

C=C[C@]12CN(C)[C@H]3C1[C@@]1(C(=O)Nc4ccccc41)[C@H]1C[C@H]2[C@H]3CO1
-17.8%: max response [7, 14]
-11.8%: max response [7, 13]
inactive: outcome [1] | Potency [8] | outcome [3] | Potency [9] > 20.6 µM | Potency [4] > 20.6 µM | outcome [5] | Potency [6] | activity change, negative = inhibition ([7]; at 25.7 µM (top of the series)) -5.3%

C[C@@]12CC(=O)[C@H]3[C@@H](CCC4=CC(=O)CC[C@]43C)[C@H]1CCC2=O
-12.2%: max response [7, 14]
inactive: outcome [1] | Potency [8] | outcome [3] | Potency [9] > 20.6 µM | Potency [4] > 20.6 µM | outcome [5] | Potency [6] | activity change, negative = inhibition ([7]; at 25.7 µM (top of the series)) -2.03% | Potency [12]
-10.7%: max response [7, 13]

C=C(C)[C@H]1[C@H]2OC(=O)[C@@H]1[C@]1(O)C[C@H]3O[C@]34C(=O)O[C@H]2[C@@]14C
-3.6%: max response [7, 13]
inactive: outcome [1] | activity change, negative = inhibition ([2]; at 17.2 µM (top of the series)) -0.55% | outcome [3] | Potency [9] > 20.6 µM | Potency [4] > 20.6 µM | outcome [5] | Potency [6] | activity change, negative = inhibition ([7]; at 25.7 µM (top of the series)) -0.482% | Potency [12]
-3.43%: max response [7, 14]
